The text below walks through data of PubChem BioAssay (NCI).

Test systems include SR leukemia; RPMI-8226 leukemia; OVCAR-8 ovarian; OVCAR-5 ovarian; OVCAR-4 ovarian; SK-OV-3 ovarian; IGROV1 ovarian; OVCAR-3 ovarian; HS 578T breast; NCI/ADR-RES ovarian.
Assay in all cases: NCI-60 one-dose screen, 48 h (100 = growth as untreated, 0 = no growth, -100 = all killed)
Common to all, as to details: 10 µM

Compounds without any hit were thinned out: in the full panel of roughly 83,000, 20% have a hit.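 The endpoint reported here, percent growth, reads 100 for growth as untreated, 0 for no net growth and -100 for all cells dead.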 Values without a mark were called inactive. Calls of active or inactive are those of the source. How the source made its calls: active means growth percent below 10; inactive means the rest.

In the case of `COC1=CC(=O)c2nc(Cl)ccc2C1=O`, the growth with SR leukemia is 5.55% (active); in the test with RPMI-8226 leukemia, 3.41% (active); in the test with OVCAR-8 ovarian, 7.95% (active); with OVCAR-5 ovarian, 11.6%; in the test with OVCAR-4 ovarian, -97% (active); in the test with SK-OV-3 ovarian, 89.4%. The growth with IGROV1 ovarian was 20.4%; in the test with OVCAR-3 ovarian, -2.3% (active); in the test on HS 578T breast, 74.7%; in the test on NCI/ADR-RES ovarian, 5.5% (active).

As for `CC(C)=CC(=O)OC(=O)C=C(C)C`, the growth with SR leukemia was 94.7%; with RPMI-8226 leukemia, 109%; in the test with OVCAR-8 ovarian, 99.7%; in the test on OVCAR-5 ovarian it was 104%; in the test with OVCAR-4 ovarian, 119%; in the test with SK-OV-3 ovarian, 96.8%. The growth in the test with IGROV1 ovarian was 106%; with OVCAR-3 ovarian it was 101%; with HS 578T breast, 120%; in the test with NCI/ADR-RES ovarian, 117%.

As to `CC(=O)c1ccc(C)c(N)c1`, the growth was 106% in the test with SR leukemia; 101% in the test with RPMI-8226 leukemia; 96.4% in the test on OVCAR-8 ovarian; 102% with OVCAR-5 ovarian; 111% in the test on OVCAR-4 ovarian; 98.6% in the test on SK-OV-3 ovarian. In addition, the growth in the test with IGROV1 ovarian was 95.8%; in the test on OVCAR-3 ovarian, 108%; in the test with HS 578T breast, 96.9%; in the test with NCI/ADR-RES ovarian, 91.2%.

As for `NC(=O)c1ccc(N=C(N)N=C(N)N)cc1`, the growth in the test with SR leukemia is 97.4%; with RPMI-8226 leukemia, 107%; with OVCAR-8 ovarian it was 98.8%; with OVCAR-5 ovarian, 97.8%; in the test with OVCAR-4 ovarian, 98.2%; with SK-OV-3 ovarian it was 100%. The growth in the test on IGROV1 ovarian is 102%; with OVCAR-3 ovarian, 105%; with HS 578T breast, 99.6%; with NCI/ADR-RES ovarian, 105%.

`O=c1cc(-c2ccccc2)nc2cc(-c3ccco3)[nH]n12`: the growth in the test with SR leukemia is 13.1%; in the test with RPMI-8226 leukemia, 71.6%; in the test with OVCAR-8 ovarian it was 101%; in the test on OVCAR-5 ovarian, 116%; in the test with OVCAR-4 ovarian, 91.5%; with SK-OV-3 ovarian it was 90.3%. The growth is 70.5% in the test with IGROV1 ovarian, 93.7% in the test on OVCAR-3 ovarian, 89.2% with HS 578T breast and 98.9% in the test with NCI/ADR-RES ovarian.

Regarding `CCN(CC)C(=O)/C=C(/C)c1ccccc1`, the growth in the test on SR leukemia was 107%; in the test on RPMI-8226 leukemia, 109%; in the test with OVCAR-8 ovarian, 105%; with OVCAR-5 ovarian, 113%; with OVCAR-4 ovarian, 92.7%; with SK-OV-3 ovarian, 107%. Also, the growth in the test on IGROV1 ovarian is 117%; in the test on OVCAR-3 ovarian, 111%; with HS 578T breast it was 101%; in the test on NCI/ADR-RES ovarian it was 102%.

With `Cc1cc(=O)n(-c2ccc(F)cc2)[nH]1`, the growth with SR leukemia was 97.1%; in the test on RPMI-8226 leukemia, 94.2%; in the test on OVCAR-8 ovarian, 95.2%; in the test on OVCAR-5 ovarian it was 94.9%; in the test on OVCAR-4 ovarian, 99.2%; with SK-OV-3 ovarian, 95.3%. Also, the growth with IGROV1 ovarian is 102%; in the test with OVCAR-3 ovarian it was 103%; in the test with HS 578T breast, 102%; in the test with NCI/ADR-RES ovarian, 109%.

For `O=[N+]([O-])c1ccc(Sc2ccncn2)c([N+](=O)[O-])c1`, the growth in the test on SR leukemia is 30.6%; in the test with RPMI-8226 leukemia it was 40%; in the test on OVCAR-8 ovarian it was 102%; in the test on OVCAR-5 ovarian, 96.3%; with OVCAR-4 ovarian it was 42.9%; in the test with SK-OV-3 ovarian it was 102%. The growth was 83% with IGROV1 ovarian, 63.7% in the test with OVCAR-3 ovarian, 92.6% in the test on HS 578T breast and 58% in the test on NCI/ADR-RES ovarian.

For `C[C@]12CC[C@@H]3c4ccc(OCC(=O)O)cc4CC[C@H]3[C@@H]1CCC2=O`, the growth with SR leukemia is 88.5%; in the test with RPMI-8226 leukemia it was 121%; in the test with OVCAR-8 ovarian it was 109%; in the test with OVCAR-5 ovarian, 107%; with OVCAR-4 ovarian, 95.8%; with SK-OV-3 ovarian, 115%. The growth is 107% with IGROV1 ovarian, 101% with OVCAR-3 ovarian, 95.5% in the test on HS 578T breast and 96.4% with NCI/ADR-RES ovarian.

`COC(=O)/C=C\C(=O)OC`: the growth with SR leukemia is 103%; with RPMI-8226 leukemia, 114%; in the test on OVCAR-8 ovarian, 108%; in the test on OVCAR-5 ovarian, 116%; with OVCAR-4 ovarian it was 115%; in the test on SK-OV-3 ovarian, 118%. Moreover, the growth with IGROV1 ovarian is 113%; in the test with OVCAR-3 ovarian it was 119%; with HS 578T breast, 113%; in the test with NCI/ADR-RES ovarian, 111%.

Consider `CCOC(=O)C(O)C(O)C(=O)OCC` (stereo not given), for which the growth in the test on SR leukemia was 104%; in the test with RPMI-8226 leukemia it was 110%; in the test with OVCAR-8 ovarian, 105%; in the test on OVCAR-5 ovarian it was 100%; with OVCAR-4 ovarian, 110%; with SK-OV-3 ovarian it was 108%. The growth with IGROV1 ovarian is 115%; in the test with OVCAR-3 ovarian, 107%; with HS 578T breast it was 103%; in the test with NCI/ADR-RES ovarian it was 108%.

For `CC12CC3CC1C(C(=O)O2)C3C(=O)O` (stereo not given), the growth in the test on SR leukemia is 93.1%; in the test with RPMI-8226 leukemia, 108%; in the test on OVCAR-8 ovarian, 104%; with OVCAR-5 ovarian, 97.8%; in the test on OVCAR-4 ovarian, 111%; in the test on SK-OV-3 ovarian it was 95.6%. Besides, the growth with IGROV1 ovarian was 114%; in the test with OVCAR-3 ovarian, 101%; in the test on HS 578T breast, 108%; in the test on NCI/ADR-RES ovarian it was 97.5%.

`N#CSc1cc(S(N)(=O)=O)ccc1N`: the growth is 116% with SR leukemia; 109% in the test on RPMI-8226 leukemia; 102% with OVCAR-8 ovarian; 107% in the test with OVCAR-5 ovarian; 108% with OVCAR-4 ovarian; 108% in the test on SK-OV-3 ovarian. In addition, the growth in the test on IGROV1 ovarian is 106%; with OVCAR-3 ovarian, 113%; in the test with HS 578T breast it was 115%; in the test with NCI/ADR-RES ovarian it was 108%.

Take `CCCCCCCCOC(=O)c1ccccn1`: the growth in the test with SR leukemia was 125%; with RPMI-8226 leukemia, 101%; with OVCAR-8 ovarian, 103%; with OVCAR-5 ovarian, 95%; with OVCAR-4 ovarian, 104%; in the test on SK-OV-3 ovarian it was 95.2%. Also, the growth with IGROV1 ovarian is 103%; in the test with OVCAR-3 ovarian, 110%; with HS 578T breast, 106%; in the test with NCI/ADR-RES ovarian, 98.8%.
